Compounds with a hit are over-represented: about 4.2% of the library has one in this group of screens.
tim23-1 inh: growth inhibitors of tim23-1 mutant yeast, primary screen, luminescence, uHTS | AID 463212, 2010 | actives 1.3% (n = 330,000) | S. cerevisiae tim23-1 growth, BacTiter-Glo luminescence, 24 h | inhibition, % at 20 µM;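 active means growth inhibition of the mutant yeast at or above 50%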;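 further: temperature-sensitive mutant grown at 25 °C; plate controls were DMSO-treated mutant yeast for no effect and medium wells lacking yeast for full effect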
NALP1 inh: NALP1 inflammasome inhibitors in reconstituted yeast, colorimetric, S. cerevisiae, triplicate retest | inhibition, % at 10 µM | actives 0.61% (n = 280,000) | AID 2071, 2009 | S. cerevisiae NALP1/ASC/caspase-1 growth, X-gal OD620, 72 h; in the data active means inhibition mostly above about 24%, no sharp cut-off; inactive means mostly below about 32%
tim10-1 inh: growth inhibitors of tim10-1 mutant yeast, primary screen, luminescence, uHTS; S. cerevisiae tim10-1 ts strain growth, BacTiter-Glo, 24 h; inhibition, % at 20 µM; actives 2.2% (n = 330,000); AID 463190, 2010;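 active means inhibition of at least 40%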;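 further: mutant grown at 25 °C; 0% = DMSO wells with yeast and 100% = wells holding no yeast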
V-ATPase pHluor: regulators of yeast V-ATPase proton pumping, primary screen, pHLuorin cytosolic pH fluorescence | AID 504577, 2011 | response, % at 10 µM | actives 0.37% (n = 350,000) | S. cerevisiae; in the data active means response mostly above about 7.3%, no sharp cut-off; inactive means mostly below about 5.4%; further: actives read high
NLRP3 yeast inh: NALP3 inflammasome inhibitors in reconstituted yeast, primary screen, luminescence, uHTS. Yeast reconstituted NLRP3/ASC/caspase-1, beta-gal luminescence, 24 h. inhibition, % at 10 µM. actives 0.39% (n = 330,000). AID 2825, 2010;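 active means inhibition of 50% or more; inactive means inhibition below 50%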;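 further: plate controls were induced DMSO wells for no effect and uninduced yeast grown without galactose for full effect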
TIM10 inh: growth inhibitors of isogenic TIM10 control yeast, primary screen, counter-screen for tim10-1 yeast inhibitor project, luminescence, uHTS. S. cerevisiae TIM10 strain growth, BacTiter-Glo luminescence, 24 h. inhibition, % at 10 µM. actives 1.4% (n = 330,000). AID 463195, 2010;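 active means inhibition of 40% or more at the single tested concentration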;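 further: wild-type TIM10 isogenic control strain grown at permissive 25 °C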
tim10 confirm: growth inhibitors of wild-type TIM10 yeast, confirmation, counter-screen for tim10-1 synthetic lethality project, single concentration, luminescence, S. cerevisiae. S. cerevisiae tim10 strain growth, BacTiter-Glo luminescence, 24 h. actives 63% (n = 4,600). shares compounds with TIM10 inh. AID 463215, 2010. inhibition, % at 10 µM;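 active means inhibition of yeast growth at or above a set limit in either of two replicates at 10 µM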;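 further: this counterscreen used the strain with wild-type TIM10; 0% = yeast with DMSO and 100% = medium wells lacking yeast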
tim23-1 confirm: tim23-1 mutant yeast growth inhibitors, confirmation, luminescence, single concentration; actives 83% (n = 4,400); shares compounds with tim23-1 inh; S. cerevisiae tim23-1 growth, BacTiter-Glo luminescence, 24 h; AID 463218, 2010; inhibition, % at 20 µM;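 active means inhibition above about 39% in either of two replicate wells at 20 µM, limit read from the data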;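 further: temperature-sensitive tim23-1 mutant grown at 25 °C; 0% = DMSO wells with yeast and 100% = medium wells without yeast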
Numbers without * were called inactive; nt = no result shown.

SMILES | tim23-1 inh | NALP1 inh | tim10-1 inh | V-ATPase pHluor | NLRP3 yeast inh | TIM10 inh | tim10 confirm | tim23-1 confirm
O=[N+]([O-])c1ccc(O)c(/C=N/NC(=S)Nc2ccc(Cl)cc2Cl)c1 | 81.2* | nt | -2.9 | 3.3 | 20.6 | 45.7* | 43.1* | 77.0*
N=C1/C(=C\c2ccc(OCc3ccccc3)cc2)C(=O)N=C2SC(N3CCCC3)=NN12 | nt | 11.7 | nt | nt | nt | nt | nt | nt
Cc1cc2cc(C=O)c(Cl)nc2cc1C | 64.2* | 3.4 | 34.3 | -0.5 | 31.2 | 44.5* | 28.1* | 80.6*
O=C(CN(CC1CCCO1)C(=O)CNS(=O)(=O)c1ccc(F)cc1)NCCc1ccccc1 (stereo not drawn) | 14.0 | -6.3 | 1.8 | -2.0 | 20.9 | -3.5 | nt | nt
O=[N+]([O-])c1cc2oc3c(c2c(C=NCc2ccccc2)c1O)CCCC3 | 77.4* | 62.4 | 33.9 | -1.5 | 10.7 | 54.0* | -0.2 | 2.2
NNC(=O)c1cc2cc(OC(F)(F)F)ccc2[nH]1 | 57.6* | -1.1 | 28.6 | -4.7 | 7.8 | 50.4* | 40.4* | 49.7*
N#Cc1nc(-c2ccccc2F)oc1NCCc1ccccc1 | 56.6* | 9.8 | 35.9 | 0.4 | 31.2 | 66.3* | 60.7* | 77.9*
N#CC1=C(N2CCCCC2)c2cc3c(n2C1=O)CCCC3 | 51.6* | 11.4 | 34.1 | -3.0 | 22.3 | 44.5* | 32.7* | 56.8*
N=c1oc2cc(O)ccc2cc1C(=O)Nc1ccc(Br)cc1 | 55.1* | 18.8 | 33.5 | -1.7 | -0.9 | 41.1* | 25.1 | 56.2*
Cc1n[nH]c(=O)c2c(NC(=O)CSc3nncs3)oc(C)c12 | -1.7 | nt | 0.1 | -0.6 | 8.5 | 8.6 | nt | nt
CCN(CC)C(=O)c1cc([N+](=O)[O-])cc2c1-c1ccc([N+](=O)[O-])cc1C2=C(C#N)C#N | 50.6* | -2.7 | 36.8 | 0.7 | 11.2 | 40.5* | 22.1 | 74.3*
Cc1ccc(C(=O)N[C@H](C(=O)NC2CCCCC2)C(C)C)cc1 | 23.5 | nt | 7.4 | -1.5 | 17.5 | 11.5 | nt | nt
CCOC(=O)c1cnc2c(C)c(Cl)ccc2c1NCCCN1CCOCC1 | 50.8* | 14.3 | 33.3 | -1.3 | 18.4 | 65.3* | 59.8* | 41.1*
CCCCn1c(N)c(N(CCOC)C(=O)CSc2nnc(C)n2-c2ccc(OC)cc2)c(=O)[nH]c1=O | -9.9 | nt | -1.6 | -3.4 | -4.0 | -0.5 | nt | nt
CC(=O)NC(Cc1ccccc1)C(=O)N1CCN(C(=O)c2ccco2)CC1 (stereo not drawn) | -1.1 | 18.4 | 5.8 | -5.0 | -8.9 | -18.4 | nt | nt
CC1=NN(c2nc(-c3ccc(F)cc3)cs2)C(=O)C1 | 9.9 | -14.5 | 37.1 | -2.2 | 10.5 | -0.3 | nt | nt
CSc1ccccc1-c1nc(-c2ccncc2)no1 | -29.7 | 20.9 | 0.7 | -0.1 | -2.4 | -25.3 | nt | nt
O=C(COc1ccc(Br)cc1)NNC(=O)c1cc(S(=O)(=O)N2CCOCC2)ccc1Cl | nt | nt | nt | 3.8 | nt | nt | nt | nt
Oc1ccc(CN2CCCCC2)c2cccnc12 | -7.2 | 1.3 | 2.3 | -2.1 | 4.8 | 14.0 | nt | nt
O=C(COc1ccc(NC(=O)c2cccs2)cc1)c1ccc(F)cc1 | -7.1 | 8.3 | -13.6 | 0.3 | 14.3 | -0.2 | nt | nt
c1ccc(Nc2c3c(nc4ccccc24)CCC3)cc1 | -17.8 | 3.7 | 6.5 | -0.2 | -2.6 | -4.3 | nt | nt
CCC(=O)NCCc1nc2cc(NC(=O)c3ccc(F)cc3)ccc2n1C | 12.8 | 21.2 | 5.8 | 0.8 | 5.1 | -6.0 | nt | nt
CCCOc1ccc(CSc2nc3ccccc3[nH]2)cc1 | 63.9* | 7.1 | 23.1 | -0.1 | 14.9 | 46.7* | 36.3* | 48.8*
COc1ccccc1CCNC(=O)c1cc(COc2cccc(C(F)(F)F)c2)on1 | 17.5 | -7.6 | 24.7 | 3.8 | 17.0 | 4.1 | nt | nt
